Cav32 inh = Cav3.2 calcium influx blockers – cell-based, Fluo-4 calcium fluorescence, FDSS, MLSMR library, primary screen; Voltage-dependent T-type calcium channel subunit alpha-1H (Homo sapiens), O95180; Cav3.2-expressing cells; active compounds read low; 100,000 tested, 4% active; AID 449739, 2010; B-score at 10 µM;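 active = single-dose well whose peak fluorescence ratio is a statistical outlier from its plate by either plate-standardised score or position-corrected B-score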
DAT uptake mod = changed hDAT dopamine uptake under cocaine IC80, either direction, primary screen, cocaine antagonist project, cell-based, LLC-PK1 hDAT, [14C]-dopamine uptake, MLSMR; LLC-PK1 hDAT cells, [14C]-dopamine uptake with cocaine IC80; actives deviate in either direction; B-score at 10 µM; 110,000 tested, 1.3% active;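 active = Z score or B-score, a plate-position-corrected score, falls beyond the plate's 99.7% confidence bounds, in either direction; inactive = both scores lie inside the 99.7% bounds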;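 also: scored against the spread of the other compound wells on the same plate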
PostGolgi ctrl = growth inhibition of yeast control strain, primary screen, counter-screen for post-Golgi transport modulator project; inhibition, % at 10 µM; AID 738, 2007; 98,000 tested, 5% active; efflux-deficient yeast background strain, growth absorbance A615, 16 h
PLAP activator = PLAP enzyme activators, biochemical, luminescence, HTS; purified PLAP enzyme, luminescent substrate read-out; active compounds read high; 96,000 tested, 1.2% active; activation fold at 20 µM; Alkaline phosphatase, placental type (Homo sapiens), P05187; in the data active = activation fold above about 2
PostGolgi yeast = phenotypic screen on post-Golgi transport, primary screen; post-Golgi transport phenotypic cell assay; inhibition, % at 10 µM; 98,000 tested, 0.9% active; AID 739, 2007;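 also: yeast cells grown in 1536-well plates; yeast grown about 18 h at 30C before absorbance read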
* marks the source's active call; other numbers are inactive results; x = no result shown. Hits are enriched below; roughly 9.6% of the tested compounds scored in any of these assays. Rule as the data show it, unless noted: active = inhibition above about 30%; inactive = the rest.

SMILES | Cav32 inh | DAT uptake mod | PostGolgi ctrl | PLAP activator | PostGolgi yeast
Cc1ccc(Cn2c(C3CCCN3c3nc(-c4cc(Cl)c(N)c(Cl)c4)cs3)nc3cc(Cl)c(Cl)cc32)cc1 (stereo not given) | 0.946 | -2.18 | x | x | x
COc1ccc(CNC(=O)C2CCCN2S(=O)(=O)c2ccccc2)cc1 (stereo not given) | 0.428 | 0.811 | -2.0 | 1.2 | -10.0
CCOC(=O)c1sc2ccc(S(=O)(=O)N3CCCCC3)cc2c1N | -0.733 | -0.0403 | 42.0* | 0.9 | 0.3
O=c1oc2c(CN3CCCCCC3)c(O)ccc2cc1-c1nc2ccccc2[nH]1 | x | x | x | 2.4* | x
Cc1nc2ncnn2c(C)c1CCC(=O)N1CCOCC1 | -0.401 | -0.374 | -11.8 | 1 | 2.3
Brc1ccc(CSc2nnc(-c3ccccn3)n2Cc2ccco2)cc1 | -5.11* | 2.46 | 32.6* | 1.3 | 2.9
CCCC(C)NCC(=O)Nc1ccccc1-c1ccccc1 (stereo not given) | -0.00356 | 1.5 | -2.2 | 1.7 | -11.2
CCOC(=O)c1[nH]c(C)c(C(=O)NCCCN2CCOCC2)c1C | 0.32 | -5.03* | -0.1 | 0.9 | 5.2
O=C(NC1(C(=O)NC2CCCCC2)CCCCC1)c1ccccn1 | 0.307 | -0.0446 | 31.6* | 1.1 | -6.8
Cc1ccc(NC(=O)CSCC(=O)N2c3ccccc3CCc3ccccc32)cc1 | -4.9* | -0.0138 | 24.0 | 1 | -3.5
CC(C)(C)OC(=O)NCCCCCNC(=O)c1[nH]cnc1C(=O)N[C@@H](CCCCNC(=O)OC(C)(C)C)C(=O)OC(C)(C)C | -2.66* | 1.76 | x | x | x
CCOC(=O)C1(C)/C(=N/Nc2ccccc2Cl)C(=O)C(=O)N1c1ccccc1 (stereo not given) | -4.94* | 0.132 | 21.5 | 1.3 | -13.5
CCn1c(=NC(=O)c2ccc(N3C(=O)CCC3=O)cc2)sc2c(OC)ccc(OC)c21 | -0.473 | -2.03 | 16.4 | 1.2 | 37.3*
CN1C(=O)/C(=C2\SC(N3CCCCCC3)=NC2=O)c2ccccc21 | 0.466 | 1.11 | 42.2* | 1.4 | 5.8
COC(=O)c1ccc2c(c1O)C(=O)c1ccccc1C2=O | -0.247 | -0.0915 | 82.7* | 1 | 105.5*
CN(C)S(=O)(=O)N1CCN(C(=O)c2cccc(Br)c2)CC1 | 0.192 | -1.1 | 10.6 | 0.9 | -5.9
COc1ccc(NC(=O)c2cccc(NC(=O)C3C4CC5OC(=O)C3C5C4)c2)c(OC)c1 (stereo not given) | -0.0328 | 0.303 | 9.7 | 0.9 | -6.9
C=CCc1c(C)c(C#N)c2nc3ccccc3n2c1NCCN(C)C | 2.03 | 2.71* | 73.7* | 1.4 | 81.6*
CCCCNS(=O)(=O)c1ccc(NC(=O)c2c(-c3ccccc3Cl)noc2C)cc1 | -5.72* | -0.587 | 7.2 | 1 | -5.0
COc1ccc(NC(=O)CSc2nccn2-c2cccc(OC)c2)cc1 | 0.0206 | -0.655 | 6.6 | 0.9 | 7.3
CCCNC(=O)c1ccc2c(c1)C1C3CCC(C3)C1C(c1ccccc1)N2 (stereo not given) | -5.02* | 1.99 | 35.6* | 2.6* | -3.1
c1ccc2sc(N3CN(CCN4CCOCC4)CN(c4nc5ccccc5s4)C3)nc2c1 | -5.71* | 0.587 | 5.9 | 1.8 | -11.6
Cc1ccc(S(=O)(=O)c2ccc(Cl)cc2)cc1S(=O)(=O)N1CCOCC1 | -3.58* | -0.592 | 18.7 | 1.6 | 2.5
CCOC(=O)N1CCC(Nc2c(NCCCN(CC)CC)c(=O)c2=O)CC1 | -0.361 | 1.24 | 1.9 | 1.2 | -7.7
Clc1ccc(CSc2ncn[nH]2)cc1 | 0.499 | -0.741 | -2.2 | 1.7 | 0.0
SMILES | Cav32 inh | DAT uptake mod | PostGolgi ctrl | PLAP activator | PostGolgi yeast
CCOC(=O)CCCCC(=O)c1[nH]c(=O)[nH]c1CSc1nc(C)cc(=O)[nH]1 | 0.451 | 0.133 | 20.7 | 2.2* | -4.3
Cc1ccc(C23CC4CC(CC(CC(=O)N5CCOCC5)(C4)C2)C3)cc1 | -2.63 | 1.44 | x | x | x
O=S(=O)(c1ccccc1Cl)N1CCCC1c1nc(-c2cccc(Cl)c2)no1 (stereo not given) | -0.0899 | 0.776 | 21.0 | 1 | -7.9
CC(=O)c1cccc(-n2nnnc2SCC(=O)Nc2cccc(NC(=O)c3ccco3)c2)c1 | -0.562 | 0.0284 | 1.6 | 1.5 | -0.5
O=C(CN1CCN(S(=O)(=O)c2ccccc2)CC1)Nc1cccc(C(F)(F)F)c1 | -7.71* | -0.551 | 26.4 | 1.6 | -6.6
CC(=O)Nc1ccc(S(=O)(=O)N2CCc3ccccc3C2)cc1 | -2.64 | -8.79* | 4.3 | 0.9 | 4.4
CCOC(=O)Cc1csc(NC(=O)CSc2ncnc3c2cnn3-c2ccccc2Cl)n1 | -6.24* | 1.04 | 4.6 | 1.5 | -6.9
COc1ccc(OC)c(NC(=O)c2nnn(Cc3ccccc3C)c2N)c1 | -0.204 | -0.381 | 34.4* | 1.2 | -10.5
CC(NCc1ccc(N(C)C)cc1)C1CC2CCC1C2 (stereo not given) | 1.14 | 0.0436 | 20.5 | 0.8 | -1.1
CCCCn1c(=O)c2ccccc2c2ccccc2c1=O | -0.794 | -0.259 | 21.1 | 1 | -6.3
CCOC(=O)c1c(C)nc2c(c1-c1ccccc1)C(=O)c1ccccc1-2 | -1.26 | 2.1 | 35.1* | 1 | 1.3
CCn1c(CNC(=O)c2ccco2)nnc1SCC(=O)Nc1cc(C(F)(F)F)ccc1Cl | -4.48* | 0.506 | 19.4 | 1 | 1.2
CCOCCCNC(=O)c1ccc(CS(=O)(=O)Cc2ccc(C)cc2)o1 | x | 0.95 | 9.6 | 1.2 | 4.7
CCc1nnc(NC(=O)CSc2nnc(CNc3cccc(Cl)c3)n2CC)s1 | -1.49 | -0.374 | -5.1 | 1.1 | 18.4
CC(C)c1cc(C(F)(F)F)n2nc(C(=O)Nc3ccc4c(c3)OCO4)cc2n1 | -2.51 | -0.0319 | 13.8 | 1 | 8.6
COc1ccc(CNC(=O)C(c2ccco2)N(Cc2ccccc2)C(=O)Cc2cccs2)cc1 (stereo not given) | 0.0948 | -0.0232 | x | x | x
CCO[C@H]1OC(C(=O)N2CCN(Cc3ccc4c(c3)OCO4)CC2)=C[C@@H](c2ccccc2)[C@@H]1CCCO | 0.112 | 0.867 | x | x | x
COc1ccc(-c2nnc(SCC(=O)Nc3cccc(Cl)c3)o2)cc1 | 0.339 | -0.615 | -5.2 | 1 | -2.4
Cc1c(C(=O)NCCN2CCOCC2)oc2ccccc12 | 0.00594 | -0.912 | 0.9 | 1.1 | -1.4
CCOc1ccc2[nH]c(=O)c(C(c3nnnn3Cc3ccco3)N3CCCC(C)C3)cc2c1 (stereo not given) | -5.89* | 2.49* | 26.1 | 1.7 | -12.2
Cc1cc(C(=O)N2CCN(CCc3ccccc3)CC2)no1 | -0.000371 | 0.461 | -2.2 | 1.1 | -1.2
Cc1ccc2c(c1)c(C)c(C)n2CC(O)Cn1nc(C)cc1C (stereo not given) | -2.49 | -0.229 | -7.5 | 1.5 | -9.5
CCC(=O)c1ccc(OCC(O)CN2CCN(C(c3ccccc3)c3ccccc3)CC2)cc1 (stereo not given) | -2.66 | 2.25 | 12.7 | 1.2 | 1.2
Cc1ccc(C(=O)Nc2cccc(-c3cnc4ccccc4n3)c2)cc1 | -0.031 | 1.51 | -4.0 | 0.8 | -5.5

Screens as filed in PubChem BioAssay.
